# ± gives the standard deviation of the averaged measurements.
# Experiments:
# Test in all cases: promoter activity interaction Z-score (Lux/OD deviation from empty-vector control); higher = stronger promoter induction by the compound
# [1] = test system: E. coli BW25113 acrABp lux reporter
# In short: (§1)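 At 37°C, E. coli BW25113 reporter cultures in 40 µl LB Lennox in 384-well plates were read for OD600 and luminescence every 30 min for 12 h. Windows were 0–8 h for wild type and 1–9 h for deletion strains, and wells under 10% of the median growth value were removed. The score is the Z-transformed residual of growth-normalised luminescence against a control fit.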
# [2] = test system: E. coli BW25113 marRABp lux reporter
# In short: as §1
# [3] = test system: E. coli BW25113 micFp lux reporter
# In short: as §1
# [4] = test system: E. coli BW25113 ompFp lux reporter
# In short: as §1
# [5] = test system: E. coli BW25113 robp lux reporter
# In short: as §1
# [6] = test system: E. coli BW25113 soxSp lux reporter
# In short: as §1
# [7] = test system: E. coli BW25113 tolCp lux reporter
# In short: as §1
# [8] = 0.25 µg/ml, genetic background: wild type
# [9] = 0.25 µg/ml, genetic background: ΔmarA
# [10] = 0.25 µg/ml, genetic background: Δrob
# [11] = 0.25 µg/ml, genetic background: ΔsoxS
# [12] = 0.5 µg/ml, genetic background: wild type
# [13] = 0.5 µg/ml, genetic background: ΔmarA
# [14] = 0.5 µg/ml, genetic background: Δrob
# [15] = 0.5 µg/ml, genetic background: ΔsoxS
# [16] = 1 µg/ml, genetic background: wild type
# [17] = 1 µg/ml, genetic background: ΔmarA
# [18] = 1 µg/ml, genetic background: Δrob
# [19] = 1 µg/ml, genetic background: ΔsoxS
# [20] = 2 µg/ml, genetic background: wild type
# [21] = 2 µg/ml, genetic background: ΔmarA
# [22] = 2 µg/ml, genetic background: Δrob
# [23] = 2 µg/ml, genetic background: ΔsoxS
smiles,measurement,setting,value
C/C(=C\C(=O)OCCCCCCCCC(=O)O)C[C@@H]1OC[C@H](C[C@@H]2O[C@H]2[C@@H](C)[C@H](C)O)[C@@H](O)[C@H]1O [Pseudomonic acid],promoter activity interaction Z-score,[1]; [8],-0.112 ± 0.0017
same,promoter activity interaction Z-score,[1]; [9],0.206 ± 0.33
same,promoter activity interaction Z-score,[1]; [10],0.0305 ± 0.27
same,promoter activity interaction Z-score,[1]; [11],-0.332 ± 0.5
same,promoter activity interaction Z-score,[1]; [12],-0.272 ± 0.0069
same,promoter activity interaction Z-score,[1]; [13],0.456 ± 0.14
same,promoter activity interaction Z-score,[1]; [14],-0.0699 ± 0.0047
same,promoter activity interaction Z-score,[1]; [15],-0.0985 ± 0.042
same,promoter activity interaction Z-score,[1]; [16],-0.204 ± 0.26
same,promoter activity interaction Z-score,[1]; [17],0.378 ± 0.38
same,promoter activity interaction Z-score,[1]; [18],-0.109 ± 0.35
same,promoter activity interaction Z-score,[1]; [19],0.483 ± 0.38
same,promoter activity interaction Z-score,[1]; [20],-0.0697 ± 0.066
same,promoter activity interaction Z-score,[1]; [21],-0.0876 ± 0.43
same,promoter activity interaction Z-score,[1]; [22],0.431 ± 0.61
same,promoter activity interaction Z-score,[1]; [23],-0.262 ± 0.13
same,promoter activity interaction Z-score,[2]; [8],0.11 ± 0.42
same,promoter activity interaction Z-score,[2]; [9],-0.235 ± 0.012
same,promoter activity interaction Z-score,[2]; [10],-0.0762 ± 0.015
same,promoter activity interaction Z-score,[2]; [11],0.0844 ± 0.02
same,promoter activity interaction Z-score,[2]; [12],-0.132 ± 0.23
same,promoter activity interaction Z-score,[2]; [13],0.0957 ± 0.22
same,promoter activity interaction Z-score,[2]; [14],-0.00927 ± 0.019
same,promoter activity interaction Z-score,[2]; [15],-0.0242 ± 0.093
same,promoter activity interaction Z-score,[2]; [16],-0.169 ± 0.093
same,promoter activity interaction Z-score,[2]; [17],-0.155 ± 0.7
same,promoter activity interaction Z-score,[2]; [18],-0.106 ± 0.21
same,promoter activity interaction Z-score,[2]; [19],-0.0673 ± 0.12
same,promoter activity interaction Z-score,[2]; [20],0.422 ± 0.28
same,promoter activity interaction Z-score,[2]; [21],0.511 ± 0.47
same,promoter activity interaction Z-score,[2]; [22],0.235 ± 0.31
same,promoter activity interaction Z-score,[2]; [23],0.341 ± 0.086
same,promoter activity interaction Z-score,[3]; [8],-0.00251 ± 0.014
same,promoter activity interaction Z-score,[3]; [9],-0.0765 ± 0.049
same,promoter activity interaction Z-score,[3]; [10],0.0594 ± 0.055
same,promoter activity interaction Z-score,[3]; [11],-0.253 ± 0.16
same,promoter activity interaction Z-score,[3]; [12],-0.108 ± 0.12
same,promoter activity interaction Z-score,[3]; [13],0.0535 ± 0.005
same,promoter activity interaction Z-score,[3]; [14],-0.0538 ± 0.014
same,promoter activity interaction Z-score,[3]; [15],0.11 ± 0.00091
same,promoter activity interaction Z-score,[3]; [16],-0.064 ± 0.06
same,promoter activity interaction Z-score,[3]; [17],-0.0233 ± 0.076
same,promoter activity interaction Z-score,[3]; [18],-0.144 ± 0.018
same,promoter activity interaction Z-score,[3]; [19],0.271 ± 0.095
same,promoter activity interaction Z-score,[3]; [20],-0.0515 ± 0.13
same,promoter activity interaction Z-score,[3]; [21],-0.351 ± 0.054
same,promoter activity interaction Z-score,[3]; [22],-0.275 ± 0.0059
same,promoter activity interaction Z-score,[3]; [23],-0.431 ± 0.085
same,promoter activity interaction Z-score,[4]; [8],0.431 ± 0.041
same,promoter activity interaction Z-score,[4]; [9],0.122 ± 0.59
same,promoter activity interaction Z-score,[4]; [10],0.647 ± 0.08
same,promoter activity interaction Z-score,[4]; [11],0.0332 ± 0.47
same,promoter activity interaction Z-score,[4]; [12],0.435 ± 0.061
same,promoter activity interaction Z-score,[4]; [13],0.376 ± 0.74
same,promoter activity interaction Z-score,[4]; [14],0.561 ± 0.78
same,promoter activity interaction Z-score,[4]; [15],0.388 ± 0.58
same,promoter activity interaction Z-score,[4]; [16],0.248 ± 0.034
same,promoter activity interaction Z-score,[4]; [17],0.569 ± 0.62
same,promoter activity interaction Z-score,[4]; [18],-0.0747 ± 0.3
same,promoter activity interaction Z-score,[4]; [19],0.938 ± 0.33
same,promoter activity interaction Z-score,[4]; [20],1.46 ± 0.058
same,promoter activity interaction Z-score,[4]; [21],1.34 ± 1.3
same,promoter activity interaction Z-score,[4]; [22],1.51 ± 0.36
same,promoter activity interaction Z-score,[4]; [23],1.34 ± 0.34
same,promoter activity interaction Z-score,[5]; [8],0.653 ± 0.041
same,promoter activity interaction Z-score,[5]; [9],0.421 ± 0.4
same,promoter activity interaction Z-score,[5]; [10],0.357 ± 0.37
same,promoter activity interaction Z-score,[5]; [11],0.316 ± 0.48
same,promoter activity interaction Z-score,[5]; [12],0.392 ± 0.59
same,promoter activity interaction Z-score,[5]; [13],0.85 ± 0.05
same,promoter activity interaction Z-score,[5]; [14],0.39 ± 0.34
same,promoter activity interaction Z-score,[5]; [15],0.257 ± 0.2
same,promoter activity interaction Z-score,[5]; [16],0.263 ± 0.2
same,promoter activity interaction Z-score,[5]; [17],0.154 ± 0.026
same,promoter activity interaction Z-score,[5]; [18],0.375 ± 0.08
same,promoter activity interaction Z-score,[5]; [19],0.843 ± 0.45
same,promoter activity interaction Z-score,[5]; [20],-0.842 ± 0.42
same,promoter activity interaction Z-score,[5]; [21],-1.15 ± 0.4
same,promoter activity interaction Z-score,[5]; [22],-1.28 ± 0.23
same,promoter activity interaction Z-score,[5]; [23],-1.41 ± 0.72
same,promoter activity interaction Z-score,[6]; [8],-0.0625 ± 0.032
same,promoter activity interaction Z-score,[6]; [9],-0.0981 ± 0.09
same,promoter activity interaction Z-score,[6]; [10],0.0456 ± 0.03
same,promoter activity interaction Z-score,[6]; [11],-0.226 ± 0.46
same,promoter activity interaction Z-score,[6]; [12],-0.257 ± 0.034
same,promoter activity interaction Z-score,[6]; [13],-0.0627 ± 0.0052
same,promoter activity interaction Z-score,[6]; [14],-0.182 ± 0.0097
same,promoter activity interaction Z-score,[6]; [15],-0.102 ± 0.24
same,promoter activity interaction Z-score,[6]; [16],-0.14 ± 0.14
same,promoter activity interaction Z-score,[6]; [17],-0.143 ± 0.15
same,promoter activity interaction Z-score,[6]; [18],-0.259 ± 0.033
same,promoter activity interaction Z-score,[6]; [19],0.137 ± 0.11
same,promoter activity interaction Z-score,[6]; [20],0.249 ± 0.064
same,promoter activity interaction Z-score,[6]; [21],0.277 ± 0.25
same,promoter activity interaction Z-score,[6]; [22],0.0902 ± 0.012
same,promoter activity interaction Z-score,[6]; [23],0.748 ± 0.0089
same,promoter activity interaction Z-score,[7]; [8],-0.891 ± 0.62
same,promoter activity interaction Z-score,[7]; [9],-0.0344 ± 0.2
same,promoter activity interaction Z-score,[7]; [10],-0.281 ± 0.4
same,promoter activity interaction Z-score,[7]; [11],-1.37 ± 0.18
same,promoter activity interaction Z-score,[7]; [12],-0.126 ± 0.82
same,promoter activity interaction Z-score,[7]; [13],0.395 ± 0.35
same,promoter activity interaction Z-score,[7]; [14],-0.919 ± 0.45
same,promoter activity interaction Z-score,[7]; [15],-0.306 ± 0.13
same,promoter activity interaction Z-score,[7]; [16],-0.0576 ± 0.9
same,promoter activity interaction Z-score,[7]; [17],0.349 ± 1.1
same,promoter activity interaction Z-score,[7]; [18],-0.441 ± 0.81
same,promoter activity interaction Z-score,[7]; [19],0.0561 ± 0.82
same,promoter activity interaction Z-score,[7]; [20],0.277 ± 0.14
same,promoter activity interaction Z-score,[7]; [21],-0.606 ± 0.55
same,promoter activity interaction Z-score,[7]; [22],0.432 ± 0.075
same,promoter activity interaction Z-score,[7]; [23],-1.08 ± 0.07

# — the supplement of paper PMC12282887
